Assays:
Conditions in all cases: concentration: 1 μM,replicates: in singlicate; n = 1
PIP5K1A = system: PIP5K1A
PIP5K1C = system: PIP5K1C
PIP5K2B = system: PIP5K2B
PIP5K2C = system: T1, PIP5K2C
T1 construct: gene PIP4K2C

PKAC-alpha = system: T2, PKAC-alpha
T2 construct: gene PRKACA

PKAC-beta = system: T3, PKAC-beta
T3 construct: gene PRKACB

PKMYT1 = system: PKMYT1
PKN1 = system: PKN1
PKN2 = system: PKN2
PLK1 = system: PLK1
PLK2 = system: PLK2
PLK3 = system: PLK3
PLK4 = system: PLK4
PRKCD = system: PRKCD
PRKCE = system: PRKCE
PRKCH = system: PRKCH
PRKCI = system: PRKCI
PRKCQ = system: PRKCQ
PRKD1 = system: PRKD1
PRKD2 = system: PRKD2
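Also: KINOMEscan kinase panel screen.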

Row | Structure (SMILES) | %Inh (PIP5K1A) [%] | %Inh (PIP5K1C) [%] | %Inh (PIP5K2B) [%] | %Inh (PIP5K2C) [%] | %Inh (PKAC-alpha) [%] | %Inh (PKAC-beta) [%] | %Inh (PKMYT1) [%] | %Inh (PKN1) [%] | %Inh (PKN2) [%] | %Inh (PLK1) [%] | %Inh (PLK2) [%] | %Inh (PLK3) [%] | %Inh (PLK4) [%] | %Inh (PRKCD) [%] | %Inh (PRKCE) [%] | %Inh (PRKCH) [%] | %Inh (PRKCI) [%] | %Inh (PRKCQ) [%] | %Inh (PRKD1) [%] | %Inh (PRKD2) [%]
1 | Cc1ccc2c(-c3ccncc3)c(-c3ccc(F)cc3)nn2c1.Cl [GW461484] | 24 | 24 | 31 | 10 | 18 | 22 | 0 | 0 | 8 | 0 | 0 | 0 | 0 | 8 | 8 | 0 | 28 | 21 | 34 | 55
2 | CNC(=O)c1ccccc1Sc1ccc2c(/C=C/c3ccccn3)n[nH]c2c1 | 12 | 0 | 12 | 0 | 0 | 0 | 100 | 0 | 0 | 0 | 40 | 34 | 97.7 | 4 | 58 | 0 | 9 | 3 | 0 | 8
3 | CC(C)Nc1cc(-c2ccc3c(N)n[nH]c3c2)nc(N)n1 [GSK2221681] | 56 | 28 | 32 | 0 | 0 | 0 | 0 | 29 | 0 | 0 | 0 | 0 | 0 | 0 | 0 | 0 | 11 | 12 | 0 | 0
4 | C[C@H]1Oc2cc(cnc2N)-c2c(nn(C)c2C#N)CN(C)C(=O)c2ccc(F)cc21 | 0 | 44 | 0 | 0 | 18 | 0 | 33 | 12 | 0 | 0 | 0 | 0 | 97.9 | 15 | 0 | 12 | 21 | 12 | 0 | 12
5 | C=CC(=O)Nc1cc2c(Nc3ccc(F)c(Cl)c3)ncnc2cc1OCCCN1CCOCC1 [GW781483] | 18 | 0 | 0 | 27 | 11 | 10 | 20 | 18 | 0 | 0 | 0 | 0 | 26 | 0 | 30 | 0 | 0 | – | 0 | 0
6 | CCn1c(-c2nonc2N)nc2c(C#CC(C)(C)O)nc(OCCN)cc21.Cl.Cl [GSK902056] | 1 | 86 | 9 | 13 | 67 | 81 | 8 | 8 | 0 | 0 | 0 | 0 | 3 | 81 | 97.9 | 96.5 | 20 | 89 | 14 | 14
7 | Cc1occc1-c1nc(N)c(OC[C@@H](N)Cc2c[nH]c3ccccc23)cc1-c1cc2c(C)n[nH]c2cn1 [GSK1660450] | 65 | 42 | 11 | 0 | 99.9 | 99.3 | 24 | 63 | 22 | 57 | 65 | 52 | 0 | 100 | 99.6 | 95.7 | 34 | 100 | 93.3 | 97.4
8 | CN(C)CC(O)COc1ccc(Nc2nccc(-c3cnn4nc(N5CCOCC5)ccc34)n2)cc1 (stereo not drawn) [GW767488] | 37 | 24 | 77 | 82 | 0 | 0 | 9 | 13 | 38 | 37 | 28 | 35 | 63 | 14 | 0 | 0 | 36 | 21 | 93.7 | 98.2
9 | C[C@@H]1CCN(C(=O)CC#N)C[C@@H]1N(C)c1ncnc2[nH]ccc12 | 0 | 0 | 0 | 0 | 0 | 0 | 20 | – | – | 0 | 0 | 0 | 0 | 18 | 45 | 12 | 5 | 0 | 0 | 0
10 | Nc1nc(Nc2ccccc2)cc(-c2ccc3c(N)n[nH]c3c2)n1 [GSK2225749] | 46 | 82 | 38 | 61 | 0 | 0 | 0 | 50 | 0 | 0 | 0 | 0 | 6 | 8 | 0 | 0 | 20 | 0 | 0 | 0
11 | C[C@@H](Oc1cc(-c2cnn(C3CCNCC3)c2)cnc1N)c1c(Cl)ccc(F)c1Cl | 0 | 0 | 79 | 0 | 0 | 0 | 0 | 2 | 0 | 0 | 17 | 17 | 88 | 20 | 2 | 0 | 24 | 26 | 61 | 31
12 | Cc1ccc(-n2nc(C(C)(C)C)cc2NC(=O)Nc2ccc(OCCN3CCOCC3)c3ccccc23)cc1 [GW839464] | 0 | 37 | 23 | 19 | 0 | 34 | 21 | 100 | 0 | 24 | 0 | 0 | 2 | 21 | 15 | 0 | 20 | 0 | 0 | 20
13 | Cc1cc(C(=O)Nc2ccc(Oc3ccc4nc(NC(=O)C5CC5)cn4n3)cc2)nn1-c1ccccc1 | 3 | 27 | 50 | 22 | 0 | 21 | 0 | 0 | 11 | 0 | 0 | 0 | 0 | 9 | 0 | 0 | 44 | 0 | 0 | 0
14 | CC(C)N1C(=O)Cc2cc(Nc3ncc(C(F)(F)F)c(NCc4cccc(S(C)(=O)=O)c4)n3)ccc21 | 34 | 0 | 57 | 52 | 0 | 0 | 15 | 24 | 7 | 28 | 61 | 64 | 67 | 0 | 0 | 0 | 0 | 9 | 0 | 16
15 | Cc1n[nH]c2ccc(-c3cc(OC[C@@H](N)Cc4ccccc4)cnc3-c3ccoc3)cc12.O=C(O)C(F)(F)F.O=C(O)C(F)(F)F [GSK507358] | 0 | 38 | 41 | 31 | 98.9 | 98 | 0 | 33 | 9 | 3 | 0 | 0 | 0 | 99.8 | 95.5 | 95.9 | 33 | 95.4 | 91.4 | 99.2
16 | Cl.Cl.NC[C@H](Cc1ccc(C(F)(F)F)cc1)NC(=O)c1cc(Br)c(-c2ccnc3[nH]ccc23)s1 [GSK1487252] | 0 | 22 | 39 | 3 | 99.4 | 98.8 | 10 | 12 | 79 | 0 | 0 | 0 | 8 | 97.3 | 97.5 | 98 | 17 | 88 | 83 | 57
17 | O=C(NCCCN1CCOC1=O)c1cnc(NCc2cc(Cl)ccc2Cl)nc1NC1CCCC1 | 0 | 39 | 0 | 7 | 4 | 6 | 27 | 0 | 10 | 0 | 0 | 4 | 17 | 3 | 14 | 8 | 23 | 0 | 23 | 0
18 | CCN(CC)CCCCNc1ncc2cc(-c3c(Cl)cccc3Cl)c(NC(=O)NC(C)(C)C)nc2n1 | 0 | 0 | 0 | 3 | 11 | 0 | 0 | 0 | 4 | 0 | 5 | 7 | 13 | 22 | 74 | 0 | 19 | 0 | 28 | 5

From PMC5540273 (PLoS ONE, 2017)
